pPAFAH inh: inhibitors of human plasma PAF acetylhydrolase (pPAFAH); 330,000 compounds, 1.5% hits; Q13093; recombinant pPAFAH, FP-rhodamine probe fluorescence polarization; AID 463082; inhibition, % at 3.39 µM;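 active = inhibition above the mean inhibition across the screen plus 3 SD, cut at about 25% in these data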;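 note: inhibitors block binding of the rhodamine activity-based probe so polarization drops; 0% = enzyme with DMSO and 100% = wells lacking pPAFAH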
DSG3 Ab inh: blocks pemphigus antibody binding to human desmoglein-3. P32926. AID 588358. DSG3-coupled beads, scFv-anti-DSG3-GFP binding, flow cytometry; stronger effect = lower value. binding (percent of control), % at 10 µM. 310,000 compounds, 0.48% hits;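 active = binding more than 3 SD below its plate's average and above zero; inconclusive = below that plate limit but binding exactly zero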
Target sequence (P32926 whole entry, looked up): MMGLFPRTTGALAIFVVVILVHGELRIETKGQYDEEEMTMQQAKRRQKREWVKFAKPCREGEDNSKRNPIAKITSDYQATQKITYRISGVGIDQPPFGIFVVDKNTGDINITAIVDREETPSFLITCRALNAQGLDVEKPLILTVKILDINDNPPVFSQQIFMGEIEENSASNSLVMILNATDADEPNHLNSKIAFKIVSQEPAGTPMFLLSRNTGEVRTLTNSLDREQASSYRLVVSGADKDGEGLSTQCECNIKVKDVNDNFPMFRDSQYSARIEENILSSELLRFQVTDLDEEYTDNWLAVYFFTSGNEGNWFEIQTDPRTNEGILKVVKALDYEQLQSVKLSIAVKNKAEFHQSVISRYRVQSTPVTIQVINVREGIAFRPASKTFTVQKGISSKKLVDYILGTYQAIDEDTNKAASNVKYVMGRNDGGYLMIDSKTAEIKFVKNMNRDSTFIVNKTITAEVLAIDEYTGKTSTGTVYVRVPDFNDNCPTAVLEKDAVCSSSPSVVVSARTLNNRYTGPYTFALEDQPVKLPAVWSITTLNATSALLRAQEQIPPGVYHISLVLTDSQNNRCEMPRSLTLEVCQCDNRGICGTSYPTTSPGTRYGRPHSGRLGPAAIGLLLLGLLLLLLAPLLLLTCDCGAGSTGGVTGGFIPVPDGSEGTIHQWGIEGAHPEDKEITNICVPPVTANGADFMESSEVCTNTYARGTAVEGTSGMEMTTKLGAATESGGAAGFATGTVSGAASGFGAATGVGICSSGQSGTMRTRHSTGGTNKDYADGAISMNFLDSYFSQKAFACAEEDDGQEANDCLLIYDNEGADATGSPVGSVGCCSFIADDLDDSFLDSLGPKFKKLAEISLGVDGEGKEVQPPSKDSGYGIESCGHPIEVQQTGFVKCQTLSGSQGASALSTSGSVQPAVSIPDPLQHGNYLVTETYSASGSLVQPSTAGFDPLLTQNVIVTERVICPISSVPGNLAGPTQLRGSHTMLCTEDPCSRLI
PAFAH1B2 inh: PAFAH1B2 (human) inhibition; 340,000 compounds, 1.2% hits; recombinant PAFAH1B2, FP-rhodamine activity probe, fluorescence polarization; P68402; inhibition, % at 3.39 µM;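 active = inhibition above the mean of all tested compounds plus 3 SD, cut at about 24% in these data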;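 note: 0% = enzyme with DMSO and 100% = wells lacking PAFAH1B2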
PAFAH1B3 FP inh: blocks human PAF acetylhydrolase 1B catalytic subunit 3. recombinant PAFAH1B3, FP-rhodamine probe, fluorescence polarization. AID 492972. Q15102. 340,000 compounds, 0.28% hits. inhibition, % at 3.39 µM;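 active = inhibition above the screen-wide average of all tested compounds plus 3 SD, cut at about 25% in these data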;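 note: 0% = enzyme with DMSO only and 100% = wells lacking PAFAH1B3 protein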
PAFAH2 inh: inhibitors of human PAFAH2. Q99487. recombinant PAFAH2, FP-rhodamine activity probe, fluorescence polarization. 340,000 compounds, 0.99% hits. inhibition, % at 3.39 µM;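 active = inhibition above the mean over all tested compounds plus 3 SD, cut at about 30% in these data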;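 note: inhibitors block probe labeling of enzyme so polarization drops; 0% = enzyme with DMSO and 100% = wells lacking PAFAH2 protein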
PfM18AAP inh: PfM18AAP enzyme inhibition. recombinant PfM18AAP, H-Glu-NHMec fluorogenic cleavage. 290,000 compounds, 1.2% hits. inhibition, % at 7.35 µM;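 active = inhibition above the campaign mean inhibition over all tested compounds plus 3 SD, cut at about 28% in these data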;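 note: 0% = plate median of test compound wells and 100% = 2 mM ZnCl2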
PAFAH2 FP conf: PAFAH2 (human) inhibition, confirmed. shares compounds with PAFAH2 inh. recombinant PAFAH2, FP-rhodamine activity probe, fluorescence polarization. inhibition, % at 3.39 µM. 2,300 compounds, 65% hits. AID 493030;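 active = mean inhibition over three repeats above a set limit taken from the earlier primary screen, cut at about 30% in these data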;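 note: inhibitor blocks binding of rhodamine activity probe so polarization falls; 0% = enzyme with DMSO and 100% = wells lacking PAFAH2 protein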
Numbers without * were called inactive; ? = inconclusive; · = not tested or not shown. Shown are actives, neighbours in structure and some others; about 3.8% of the full set was active somewhere.

SMILES | pPAFAH inh | DSG3 Ab inh | PAFAH1B2 inh | PAFAH1B3 FP inh | PAFAH2 inh | PfM18AAP inh | PAFAH2 FP conf
O=C(COC(=O)c1ccc2ncsc2c1)Nc1ccccc1Cl | -1.8 | 102.7 | 3.1 | 9.6 | 59.4* | · | 44.3*
O=C(CCN1CCCO1)NC1CCCc2c1cnn2-c1ccccc1F (configuration not stated) | 3.2 | 108.8 | 1.8 | 3.9 | -3.2 | -4.5 | ·
O=S(=O)(O)c1cccc2cccc(Nc3ccccc3)c12 | 21.6 | 95.6 | 5.0 | 13.1 | 30.7* | · | 7.3
Cc1cc(OCC(=O)NCc2ccccn2)c2c(C)c(Cc3ccccc3)c(=O)oc2c1 | 12.3 | 101.7 | 6.4 | 5.3 | 4.2 | -0.3 | ·
CC(=O)c1cccc(NC(=O)COC(=O)c2cccs2)c1 | 8.3 | 100.8 | 4.5 | 0.2 | 81.0* | 4.4 | 76.8*
Cc1sc2nc(SCC(=O)Nc3cccc(S(N)(=O)=O)c3)[nH]c(=O)c2c1C | 9.7 | · | 2.8 | 6.2 | 35.3* | · | 15.9
COc1ccc(C)cc1NC(=O)CN1C(=O)COc2ccc(S(=O)(=O)N3CCCCC3)cc21 | 1.6 | 90.0 | 2.0 | -0.3 | -3.8 | -1.0 | ·
CC1CC1C(=O)OCC(=O)NCc1ccccc1Cl (configuration not stated) | 6.2 | 98.0 | 3.5 | 17.8 | 68.4* | 4.2 | 55.7*
C[C@@H]1CN([C@H](C)CO)S(=O)(=O)c2ccc(Br)cc2O[C@H]1CN(C)C(=O)C1CC1 | · | 112.7 | · | · | · | · | ·
CCOC(=O)c1[nH]c2ccc(OC)cc2c1NC(=O)c1ccc2c(c1)OCO2 | 5.0 | 100.9 | 4.0 | 1.4 | 3.8 | -32.2 | ·
C=CCSC1=N/C(=C\c2ccc3c(c2)OCO3)C(=O)S1 | 9.1 | 99.2 | -2.0 | 9.5 | 32.0* | 0.4 | 30.7*
CS(=O)(=O)c1ccc(Cl)c(NC(=O)COC(=O)COc2ccc3c(c2)CCC3)c1 | 13.5 | 96.3 | 0.8 | 1.3 | -0.2 | · | ·
Cc1ccc(NS(=O)(=O)c2cc(C(=O)NCCSc3ccc(C)cc3)ccc2C)cc1 | 14.3 | 102.1 | 15.0 | -15.8 | -35.6 | 1.2 | ·
COC(=O)c1ccc(CNCC(O)COc2ccc(-c3ccccc3)cc2)cc1 (configuration not stated) | -1.5 | · | 1.5 | -3.0 | -12.9 | -2.5 | ·
CCOc1ccc(CCNC(=O)COC(=O)/C=C/c2ccccc2)cc1OCC | 0.0 | 101.0 | 1.9 | 2.9 | 10.2 | · | ·
CC(=O)Nc1ccc(NC(=O)C(C)O/N=C/c2cccc([N+](=O)[O-])c2)cc1 (configuration not stated) | 5.9 | 101.9 | 1.8 | 3.8 | 30.3* | -1.4 | -2.7
O=C(COC(=O)c1ccccc1Br)NC1CCCC1 | 7.3 | 104.3 | 5.7 | 4.0 | 51.9* | -1.4 | 35.0*
Cc1ccc2cc(-c3noc(C4CCCCC4)n3)c(=O)[nH]c2c1 | -1.0 | -17.9* | -2.6 | -4.7 | 47.3* | -3.6 | 50.6*
COc1ccc(CN(C)C(=O)c2ccc3c(=O)n4c(nc3c2)CCC4)cc1 | -2.9 | 108.7 | 3.9 | -5.1 | 0.3 | 0.9 | ·
O=C(NCc1ccccc1CN1CCCC1)c1cc2ccccc2o1 | -2.3 | 168.8 | -3.4 | 0.3 | -3.3 | · | ·
CC1CCCN(C(=O)C2CC(=O)N(c3ccc(Cl)cc3)C2)C1 (configuration not stated) | -9.9 | 106.6 | 1.0 | 7.0 | 5.0 | -4.5 | ·
O=C(C[C@H]1C/C=C\C[C@H](Cc2ccc(F)cc2)C(=O)O[C@@H](c2ccccc2)CNC1=O)N[C@H](CO)Cc1ccccc1 | 1.9 | 100.8 | 10.7 | -9.2 | -4.8 | · | ·
CC(=O)N1CCC(C(=O)Nc2ccc(S(=O)(=O)N3CCCC(C)C3)cc2)CC1 (configuration not stated) | · | 97.6 | 3.6 | 7.1 | -3.3 | · | ·
CN1CCN(CC(=O)NC(=O)NC2CCCCC2)CC1 | 2.6 | · | 4.5 | 9.7 | 5.5 | · | ·
O=C(O)/C(=C\c1ccc(Cl)c([N+](=O)[O-])c1)c1ccc(S(=O)(=O)N2CCCCC2)s1 | 18.2 | 94.4 | 20.8 | 14.3 | 31.8* | -0.2 | 7.7
SMILES | pPAFAH inh | DSG3 Ab inh | PAFAH1B2 inh | PAFAH1B3 FP inh | PAFAH2 inh | PfM18AAP inh | PAFAH2 FP conf
O=C(COC(=O)c1ccc2ncsc2c1)Nc1ccc(OC(F)(F)F)cc1 | -10.5 | 97.4 | 0.3 | -1.0 | 73.4* | · | 69.5*
CC(C)CC(OC(=O)c1nsc(Cl)c1Cl)C(=O)NCC1CCCO1 (configuration not stated) | 9.0 | · | 6.2 | -3.1 | 6.8 | -1.9 | ·
O=S(=O)(NCc1ccccc1)[C@@H]1CC2C=CC1C2 (some centres not stated) | 0.2 | 103.1 | 7.2 | 7.4 | 2.8 | · | ·
O=C(c1cccc(NS(=O)(=O)c2ccccc2)c1)N1CCCCC1 | 4.9 | 105.2 | 6.9 | 6.7 | -3.1 | · | ·
CCOc1ccc(N=Nc2ccc(O)c3ncccc23)cc1 | · | 89.3 | 2.6 | 8.9 | -5.5 | -11.6 | ·
C=CCn1c(SCC(=O)N(C)C2CCCCC2)nnc1C1CC1 | 0.0 | 100.8 | 5.2 | 6.6 | 34.3* | · | 25.4
O=c1c2cc(N3CCOCC3)ccc2[nH]c(=S)n1Cc1ccccc1Cl | 4.8 | 89.6 | 1.4 | 9.5 | 4.7 | 1.6 | ·
COc1cc(S(=O)(=O)N(Cc2cccs2)CC2CCCO2)ccc1-n1cnnn1 (configuration not stated) | 4.6 | 124.8 | -1.2 | -2.6 | -5.6 | 1.2 | ·
Cc1ccc(C(=O)OCC(=O)NCCC2=CCCCC2)s1 | 20.4 | 106.8 | 0.6 | -0.8 | 61.1* | 2.3 | 60.2*
O=C(Cc1cccc2ccccc12)Nc1ccc(Br)cc1C(=O)O | -7.1 | 97.8 | 7.0 | 18.1 | 36.2* | -5.0 | 24.9
O=C(OCc1nnc(-c2ccccc2)o1)c1ccc(Cl)cc1 | 10.0 | 100.9 | 3.6 | 0.7 | 43.0* | -2.0 | 37.5*
N/C(Cc1ccc(Cl)cc1)=N\OC(=O)c1ccccc1 | 2.5 | 66.4 | 8.1 | 3.2 | 83.5* | -13.5 | 76.0*
C=CCn1c(C)cc(C(=O)COC(=O)c2ccc3c(c2)NC(=O)CS3)c1C | 10.5 | 101.7 | 5.4 | 12.6 | 40.6* | 9.9 | 28.2
CCOC(=O)N1CCN(CCC(=O)Nc2cccc(Cl)c2C)CC1 | 5.3 | 108.4 | 3.9 | 11.9 | 2.1 | 2.6 | ·
CC(=O)Nc1ccc(C(=O)OCC(=O)c2ccc(F)cc2)cc1 | -9.3 | · | 5.4 | 5.4 | 38.1* | 1.2 | 35.8*
COc1ccc(Cn2c(=S)[nH]c3ccccc3c2=O)cc1 | 7.3 | 93.3 | 4.0 | 11.2 | -6.5 | 5.6 | ·
Cc1ccccc1NC(=O)COC(=O)c1ccc2c(c1)OCCO2 | · | 100.6 | 2.4 | 1.6 | 58.3* | · | 52.1*
CCCCNC(=O)c1onc(CSc2cc(C)cc(C)c2)c1C(=O)O | -0.6 | 94.7 | 4.6 | 11.0 | 37.9* | 2.1 | 27.1
Cc1cc(C)n(-c2ccc(C(=O)OCC(=O)Nc3ccccc3F)cc2)n1 | 23.6 | ? | 2.6 | 4.7 | 61.9* | · | 51.1*
O=C(COC(=O)c1ccc(Cl)nc1)Nc1ccc2c(c1)OCO2 | 1.1 | 113.6 | -1.1 | -0.6 | 53.2* | 3.5 | 38.8*
O=C(O)c1ccc(N(Cc2ccccc2)S(=O)(=O)c2ccccc2)cc1 | 4.7 | 92.8 | 4.0 | 10.8 | 6.4 | -0.5 | ·
Cc1ccc(C(=O)OCc2nnc(-c3ccccc3)o2)cc1S(=O)(=O)N1CCOCC1 | 3.2 | 98.8 | 4.9 | 11.1 | 61.1* | · | 47.0*
